Only some compounds are listed: those with a hit (about 1.2% of all), similar ones and a draw of the others.
CIT2-GFP yeast: yeast TOR pathway CIT2-GFP modulation. S. cerevisiae CIT2-GFP strain, flow cytometry, 3 h; 100 means same as DMSO wells. GFP response vs DMSO, % at 10 µM. 320,000 tested, 0.065% active. AID 2029;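 active = GFP response relative to DMSO above a set limit, near the screen mean plus 3 SD, cut at about 150% in these data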;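 also: ratio of well median GFP fluorescence to mean of DMSO wells on the plate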
RPL19A TOR yeast: modulators of TOR pathway RPL19A-GFP in S. cerevisiae | S. cerevisiae RPL19A-GFP strain, flow cytometry, 3 h; active compounds read low | percent response vs DMSO, % at 10 µM | 330,000 tested, 0.3% active | AID 2025;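 active = percent response vs DMSO below 50%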;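 also: median channel GFP fluorescence of the barcoded RPL19A-GFP strain; ratio of sample median GFP to plate DMSO average so 100% = DMSO; lower means less RPL19A-GFP as with rapamycin TOR inhibition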
AGP1 TOR yeast: alters AGP1-GFP fluorescence in TOR pathway yeast screen | AID 2066 | 320,000 tested, 0.02% active | GFP response vs DMSO, % at 10 µM | S. cerevisiae AGP1-GFP multiplex flow cytometry, 3 h; GFP as percent of DMSO wells;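 active = GFP response relative to DMSO above a set limit, near screen average plus 3 SD, cut at about 150% in these data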;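 also: median GFP channel fluorescence of the gated AGP1 strain per well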
DSG3 Ab inh: inhibitors of pemphigus antibody binding to human desmoglein-3; binding (percent of control), % at 10 µM; P32926; DSG3-coupled beads, scFv-anti-DSG3-GFP binding, flow cytometry; active compounds read low; AID 588358; 310,000 tested, 0.48% active;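 active = binding more than 3 SD below its plate's average and above zero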;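 also: hits lower antibody fragment binding to DSG3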
Target sequence (P32926 whole entry, looked up, the tested form may be a part): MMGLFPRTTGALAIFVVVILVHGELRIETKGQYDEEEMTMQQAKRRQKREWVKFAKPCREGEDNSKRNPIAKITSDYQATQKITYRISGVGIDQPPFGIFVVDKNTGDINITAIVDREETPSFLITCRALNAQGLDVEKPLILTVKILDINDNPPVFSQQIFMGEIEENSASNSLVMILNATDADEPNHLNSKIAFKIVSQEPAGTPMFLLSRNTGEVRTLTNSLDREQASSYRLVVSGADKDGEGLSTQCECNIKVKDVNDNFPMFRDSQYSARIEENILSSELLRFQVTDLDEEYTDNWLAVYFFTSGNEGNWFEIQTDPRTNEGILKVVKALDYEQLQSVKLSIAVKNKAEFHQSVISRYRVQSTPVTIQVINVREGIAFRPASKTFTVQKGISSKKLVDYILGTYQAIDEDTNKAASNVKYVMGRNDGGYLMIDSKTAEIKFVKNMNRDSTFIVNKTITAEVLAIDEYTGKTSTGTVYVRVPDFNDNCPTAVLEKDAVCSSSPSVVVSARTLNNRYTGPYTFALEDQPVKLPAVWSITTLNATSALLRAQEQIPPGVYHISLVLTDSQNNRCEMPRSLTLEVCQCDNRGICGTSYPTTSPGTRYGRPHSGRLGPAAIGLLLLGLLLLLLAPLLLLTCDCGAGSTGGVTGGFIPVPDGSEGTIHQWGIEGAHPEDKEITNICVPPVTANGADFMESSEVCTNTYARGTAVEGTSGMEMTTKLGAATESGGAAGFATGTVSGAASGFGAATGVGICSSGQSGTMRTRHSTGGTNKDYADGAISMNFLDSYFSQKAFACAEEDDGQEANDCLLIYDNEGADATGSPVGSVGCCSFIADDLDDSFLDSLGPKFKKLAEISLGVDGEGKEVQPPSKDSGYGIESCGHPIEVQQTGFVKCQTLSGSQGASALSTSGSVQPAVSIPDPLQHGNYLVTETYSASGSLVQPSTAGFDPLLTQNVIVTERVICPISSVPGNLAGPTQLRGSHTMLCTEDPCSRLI
MEP2-GFP yeast: modulators of TOR pathway MEP2-GFP in S. cerevisiae | S. cerevisiae MEP2-GFP strain, flow cytometry GFP, 3 h; 100% = DMSO control level | GFP response vs DMSO, % at 10 µM | 330,000 tested, 0.51% active;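 active = GFP response versus DMSO above a set limit, roughly screen mean plus 3 SD, cut at about 180% in these data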;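 also: median GFP fluorescence of the barcode-gated MEP2-GFP cells per well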
LAP4 TOR yeast: yeast TOR pathway LAP4-GFP modulation | S. cerevisiae LAP4-GFP multiplex, flow cytometry GFP, 3 h; median GFP as percent of DMSO wells | GFP response vs DMSO, % at 10 µM | 320,000 tested, 0.34% active | AID 2023;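 active = GFP response vs DMSO above a set limit, about the screen mean plus 3 SD, cut at about 150% in these data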
LAP4-GFP pick2: reconfirmed LAP4-GFP TOR pathway modulator in yeast; shares compounds with LAP4 TOR yeast; S. cerevisiae LAP4-GFP strain, flow cytometry GFP, 3 h; GFP response vs DMSO, % at 10 µM; 590 tested, 20% active; AID 2621;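 active = GFP signal as percent of the solvent control above about 150%, meaning raised reporter expression, limit read from the data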;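 also: ratio of well median GFP fluorescence to plate DMSO mean so 100% = DMSO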
MEP2 cherry2: reconfirmed MEP2-GFP TOR pathway modulator in yeast; shares compounds with LAP4 TOR yeast; GFP response vs DMSO, % at 10 µM; S. cerevisiae MEP2-GFP strain, flow cytometry GFP, 3 h; AID 2622; 590 tested, 10% active;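 active = GFP signal above 150% of the solvent control wells, that is a rise of more than half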;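 also: median channel GFP fluorescence of all gated yeast cells per well; ratio of median GFP to plate DMSO average so 100% = DMSO level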
RPL19A GFP CP2: yeast RPL19A-GFP TOR reporter modulation, second cherry pick | S. cerevisiae RPL19A-GFP strain, flow cytometry GFP, 3 h; active compounds read low; 100% means same as DMSO wells | shares compounds with LAP4 TOR yeast | GFP response vs DMSO, % at 10 µM | AID 2623 | 590 tested, 3% active;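 active = under 65% GFP response relative to DMSO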;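 also: median GFP channel fluorescence per well over the all cells gate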
CIT2 GFP CP2: yeast CIT2-GFP TOR reporter modulation, second cherry pick; GFP response vs DMSO, % at 10 µM; S. cerevisiae CIT2-GFP strain, flow cytometry GFP, 3 h; DMSO control wells read 100%; shares compounds with LAP4 TOR yeast; AID 2624; 590 tested, 8% active;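 active = GFP response vs DMSO above about 150%, limit read from the data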;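 also: median green fluorescence per well over all gated yeast cells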
AGP1 GFP CP2: reconfirmed modulator of AGP1-GFP TOR reporter in yeast; shares compounds with LAP4 TOR yeast; S. cerevisiae AGP1-GFP strain, flow cytometry GFP, 3 h; percent response vs DMSO, % at 10 µM; 590 tested, under 10 active; AID 2643;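 active = over 150 percent of DMSO response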;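 also: median GFP channel fluorescence over all cells without mother daughter split; sample median GFP divided by mean DMSO control so 100% equals DMSO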
s288c autofluor: yeast s288c autofluorescence artifact, counter-screen; shares compounds with LAP4 TOR yeast; S. cerevisiae s288c, 520 nm autofluorescence, flow cytometry, 3 h; active compounds read high; zero means same as solvent-only cells; fluorescence change (kMESF span) at 33 µM; 610 tested, under 10 active;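 active = fluorescence span over the dose series, or activity score, above about 33, limit read from the data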
s288c autofl DR: TOR screen hit shows autofluorescence in yeast s288c; shares compounds with LAP4 TOR yeast; S. cerevisiae s288c parental, compound autofluorescence, flow cytometry, 3 h; fluorescence change (span) at 33 µM; 110 tested, under 10 active;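 active = fluorescence change span, or the activity score built from it, above 25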
TORC1 bypass gr: compounds blocking wildtype yeast growth but not TORC1 bypass cells; shares compounds with LAP4 TOR yeast; S. cerevisiae BY4741 spot growth rating, 48-72 h; active compounds read low; growth rating (0-3) at 30 µM; 120 tested, under 10 active; AID 504456;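 active = growth rating at most 1 for wild type yeast while the TORC1 bypass strain still grows fully, rated 3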
Active calls of the source: *; x = not tested or not shown.

SMILES	CIT2-GFP yeast	RPL19A TOR yeast	AGP1 TOR yeast	DSG3 Ab inh	MEP2-GFP yeast	LAP4 TOR yeast	LAP4-GFP pick2	MEP2 cherry2	RPL19A GFP CP2	CIT2 GFP CP2	AGP1 GFP CP2	s288c autofluor	others
C#CCOCCOCCOCCNc1nc(N2CCN(C(=O)[C@H]([C@@H](C)CC)n3cc([C@@H](N)Cc4ccc(O)cc4)nn3)CC2)nc(N2CCN(C(=O)[C@H](CCCCN)n3cc([C@@H](N)CC(C)C)nn3)CC2)n1	128.6	59.2	152.9*	x	839.3*	301.0*	107.2	115.3	96.5	115.4	97.9	x
CN(Cc1cnc2nc(N)nc(N)c2n1)c1ccc(C(=O)N[C@@H](CCC(=O)O)C(=O)O)cc1	57.9	84.3	97.0	109.1	90.0	233.0*	272.6*	127.5	93.3	93.2	127.2	0.51
COc1ccc(N2C(=O)CC(Sc3ncn[nH]3)C2=O)c(OC)c1 (configuration not stated)	103.3	96.3	96.9	95.3	88.3	124.4	x	x	x	x	x	0.61
Nc1nc2ncc(CNc3ccc(C(=O)N[C@@H](CCC(=O)O)C(=O)O)cc3)nc2c(=O)[nH]1	108.4	101.3	102.9	x	108.0	100.9	102.2	103.1	99.5	97.3	101.0	0.1
Cc1cc(NC(c2ccc(Cl)cc2)c2ccc3cccnc3c2O)no1 (configuration not stated)	78.8	94.8	91.8	105.3	101.5	151.4*	x	x	x	x	x	0
O=[N+]([O-])c1cc(F)c2cccnc2c1O	102.9	93.1	115.2	103.4	114.0	184.6*	x	x	x	x	x	0.72
O=[N+]([O-])c1ccc(-c2cn3nc(-c4ccccc4)c(-c4ccccc4)nc3n2)cc1	118.6	105.1	50.4	88.9	260.9*	170.7*	x	x	x	x	x	3.13
CCOCCCNC(=O)/C(C#N)=C/c1ccc(-c2ccc(S(=O)(=O)N3CCOCC3)cc2)o1	96.1	101.0	100.5	101.3	98.4	89.5	x	x	x	x	x	x
CCOc1ccccc1/C=c1\sc2ncnn2c1=O	67.6	97.4	65.8	113.0	86.7	274.8*	226.4*	111.8	108.3	109.9	89.0	0.91
O=C(Nc1nnc(-c2ccc3c(c2)CCCC3)o1)c1ccc(Cl)cc1Cl	52.7	55.7	34.7	98.5	109.0	83.5	153.3*	211.3*	104.9	161.3*	93.7	0.41
O=C(Cc1ccc([N+](=O)[O-])cc1)Nc1ccc2c(c1)OCO2	95.3	100.7	112.3	97.5	106.4	113.0	x	x	x	x	x	x
COCC(C)NC(=O)C1CC(=O)N(CCc2ccc(F)cc2)C1 (configuration not stated)	x	x	x	107.4	x	x	x	x	x	x	x	x
Cc1cc(C)c(NC(=O)COC(=O)Cc2cccs2)c(C)c1	90.3	97.4	101.2	91.5	97.2	115.8	x	x	x	x	x	x
Nc1cc(=O)[nH]c(SCc2ccc(Cl)cc2)n1	95.9	94.8	101.2	x	92.8	97.7	x	x	x	x	x	x
O=C(CCNC(=O)N1CCn2c1nc1ccccc12)NCc1ccc(F)cc1	100.3	59.8	17.4	97.0	119.0	85.5	101.0	104.8	99.8	100.7	96.5	x
CCN1C[C@@H]2[C@@H]3C(=O)N(C)C(=O)[C@@H]3[C@](Cc3ccccc3)(C1=O)N2C(=O)c1ccccc1	x	x	x	101.1	x	x	x	x	x	x	x	x
ClC(Cl)(c1nnnn1-c1ccccc1)c1nnnn1-c1ccccc1	86.4	93.1	64.4	77.2*	82.9	232.1*	264.5*	148.5	92.2	132.1	96.2	1.6
Cn1nc(CC(=O)Nc2ncc(Br)s2)c2ccccc2c1=O	99.0	63.5	26.0	x	158.3	91.7	96.2	103.2	100.0	106.3	98.9	x
CCOc1ccc(N/N=C(/C#N)C(N)=O)cc1	105.7	78.4	118.8	88.1	228.1*	209.6*	x	x	x	x	x	6.95
O=C(NOC(=O)c1ccccc1)c1ccccc1	79.2	93.1	64.7	115.5	102.0	164.1*	x	x	x	x	x	2.3
Cc1ccc(C(=O)N2CCN(c3ccc(NC(=O)Cc4ccccc4)cc3)CC2)cc1	93.5	100.5	85.0	101.0	97.5	87.4	x	x	x	x	x	x
Cc1ccc(S(=O)(=O)Nc2ccc(C(=O)NCCCn3ccnc3)cc2)cc1[N+](=O)[O-]	102.5	99.8	96.2	100.8	97.4	104.0	x	x	x	x	x	x
CCOC(=O)c1c(C)[nH]c(C)c1S(=O)(=O)N(C)CC(=O)NCc1cccc(Br)c1	87.8	59.9	27.1	97.4	877.1*	113.9	98.1	101.5	101.1	102.9	101.5	x
O=C(COc1ncnc2ccccc12)N1CCOCC1	103.4	101.6	103.5	108.1	104.4	102.5	x	x	x	x	x	x
COc1ccc(C(=O)Nc2c(O)ccc3ccccc23)cc1	101.2	95.2	95.1	95.0	92.0	97.0	x	x	x	x	x	x
